High-throughput results deposited in PubChem by National Center for Advancing Translational Sciences (NCATS).
In the library only some 7.4% were active in any assay of this set; here they are far more common.
SMN2 splice up – increases expression of the SMN2 splice variant | HEK293 SMN2-luciferase splicing reporter, luminescence, 30-36 h | Potency, µM (highest dose often 46.1 µM), without a hit: at the highest dose activity change, positive = activation, actives largely listed as activators | actives 2.8% (n = 210,000) | AID 1458; note: % of control where 0% means no effect; nearly all actives have a fitted effect of over 55% in size
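qHTS luciferase splicing reporter: luminescence rises when SMN2 exon 7 is included in transfected HEK293 cells. Compound exposure lasted 30-36 h at 37C, with 4.5 mM final sodium butyrate as control, followed by a ONE-Glo read.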
Luc counter – Kinase-Glo luciferase inhibition (counter-screen) | Kinase-Glo luciferase, ATP luminescence, 8 min | Potency, µM (titrated, usually from 38.3 µM), inactives show top-dose activity change, negative = inhibition, usual class: inhibitors | AID 1379 | actives 0.28% (n = 200,000); note: % is set by controls: 0 for no effect and ±100 for the full control effect; nearly all actives have a fitted effect of over 60% in size
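Luminescence was the read-out, taken after 8-minute incubation at ambient temperature. Luciferase turned over luciferin with 10 uM ATP in imidazole pH 7.2 buffer containing KCl, MgCl2, Tween 20 and BSA.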
ELG1 genotoxic – inducers of genotoxicity in HEK293T ELG1-luciferase cells; HEK293T ELG1-luciferase reporter, luminescence, 16 h; Potency, µM (series often up to 46 µM), inactives show at the highest dose activity change, positive = activation, hits mostly activators; actives 1.3% (n = 330,000); note: % of control where 0% means no effect; nearly all actives have a fitted effect of over 60% in size
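Genotoxicity was scored as increased ELG1-luciferase reporter signal, measured by ONE-Glo luminescence (30 min, room temperature). Compound or vehicle exposure of the HEK293T reporter cells lasted 16 hr at 37°C.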
Rab9 prom act – Rab9 promoter activation. Huh7 Rab9 promoter-luciferase reporter, luminescence, 24 h. Potency, µM (doses to about 9.22 µM), inactives show at the highest dose activation, negative = inhibition, hits mostly activators. actives 2.8% (n = 320,000). AID 485297; note: % of control where 0% means no effect; nearly all actives have a fitted effect of over 60% in size
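Luminescence read-out: Huh7 cells stably expressing Rab9-luciferase, treated 24 h with compound at 37 °C, then lysed with luciferase reagent for 10 min at ambient before reading.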
NPC1 promoter act – activators of NPC1 promoter | Huh7 NPC1 promoter luciferase reporter, 24 h | actives 2.4% (n = 320,000) | Potency, µM (doses to about 9.22 µM), inactives show at the top dose activation, usual class: activators; note: % of control where 0% means no effect; nearly all actives have a fitted effect of over 60% in size
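Huh7 reporter cells (NPC1 promoter driving luciferase) are dosed with compound for 24 h at 37 °C, 5% CO2; luciferase detection reagent is then added and luminescence measured after 10 min at ambient temperature.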
FLuc modulator – firefly luciferase modulation, counter-screen for miR-21 project | purified FLuc, Km substrates, luminescence inhibition | Potency, µM (top dose mostly 57.5 µM), inactives show top-dose activity change, negative = inhibition, most hits filed as inhibitors | actives 6.9% (n = 360,000) | AID 588342;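 note: plate controls were vehicle for no effect and reference inhibitor for full effect; nearly all actives have a fitted effect of over 55% in size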
Target sequence (P08659 whole entry, looked up): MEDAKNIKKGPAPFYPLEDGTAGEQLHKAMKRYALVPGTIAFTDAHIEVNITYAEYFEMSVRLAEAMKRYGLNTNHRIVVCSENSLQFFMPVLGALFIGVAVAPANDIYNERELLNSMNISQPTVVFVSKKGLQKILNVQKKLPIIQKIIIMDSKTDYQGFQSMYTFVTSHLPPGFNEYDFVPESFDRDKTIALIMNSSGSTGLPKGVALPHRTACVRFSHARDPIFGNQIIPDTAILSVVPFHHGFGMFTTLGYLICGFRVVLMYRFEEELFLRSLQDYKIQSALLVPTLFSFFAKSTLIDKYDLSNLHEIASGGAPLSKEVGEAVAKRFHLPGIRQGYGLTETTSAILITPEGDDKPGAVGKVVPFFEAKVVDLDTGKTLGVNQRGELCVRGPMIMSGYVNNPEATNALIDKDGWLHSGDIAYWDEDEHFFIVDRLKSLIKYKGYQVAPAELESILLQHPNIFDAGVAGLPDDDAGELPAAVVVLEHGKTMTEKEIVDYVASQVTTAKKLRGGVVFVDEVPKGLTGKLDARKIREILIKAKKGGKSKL
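Purified P. pyralis luciferase (10nM final) with 10uM D-luciferin and 10uM ATP (Km levels) in 50mM Tris acetate pH 7.5, 10mM Mg acetate, 0.01% Tween-20, 0.05% BSA; qHTS 6-point titration, ~60 µM downward; luminescence read.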
* marks the source's active call; other numbers are inactive results; ? = inconclusive; . = no result given; [ ] = another dose, or the depositor's remark. Calls come from the whole dose curve; as a rule, active = well fitted curve in the direction sought with a large enough effect; inconclusive = small, poorly fitted or top-dose-only effect, or another doubt; inactive = no such curve, though single readings can be large; an effect the other way counts as inactive or inconclusive. Potency is the fitted concentration of half-maximal effect.

SMILES	SMN2 splice up	Luc counter	ELG1 genotoxic	Rab9 prom act	NPC1 promoter act	FLuc modulator
COc1cc2c(cc1OC)C(c1ccc(F)cc1)N(c1ccc(F)cc1)C(=O)C2 (configuration not stated)	23%	.	.	.	.	-2%
Cn1c(=O)c2sccc2n2c(CCC(=O)N3CCN(c4ccc(F)cc4)CC3)nnc12	1%	.	.	.	.	-1%
Cc1cc(NC(=O)c2ccc(NC(=O)CCS(=O)(=O)c3cccs3)cc2)ccc1Br	16µM*	.	.	.	.	-2%
CC(=O)Nc1c(-c2ccc3ccccc3c2)nc2ccccn12	.	.	21µM*	?	?	1.9µM*
Cc1cc(C)cc(NC(=O)Nc2ccc(N3CCCCC3)cc2)c1	.	.	?	4µM*	3.5µM*	2.7µM*
CCN(Cc1ccccc1)Cc1c(O)ccc2c(=O)c(-c3ccc(Cl)cc3)coc12	-4%	.	.	.	.	-3%
Cc1ccc(C(=O)c2oc3ccccc3c2NC(=O)COc2ccccc2C)cc1	14%	.	.	.	.	4%
CCc1cccc(NC(=O)CSc2nc3ccsc3c(=O)n2CC)c1	-44%	.	.	.	.	-16%
CCc1cccc2c(C(=O)COC(=O)c3ccccc3)c[nH]c12	26%	1%	?	?	?	2.4µM*
CC(=O)Nc1ccc(NC(=O)c2oc3ccc4c(c3c2C)C(=O)CC(C)(C)O4)cc1	.	.	.	.	.	8.5µM*
O=S(=O)(c1ccccc1)c1nnn2c1nc(NC1CCCCCC1)c1sccc12	.	.	.	.	.	0%
Cc1cccc(NC(=O)CCc2c(C)nn(-c3ccc(N4CCCCC4)nn3)c2C)c1	.	.	9%	?	?	5.4µM*
Nc1ccc2nc(SCC(=O)Nc3ccc(N4CCOCC4)c(Cl)c3)sc2c1	29%	-2%	?	7%	12%	?
Cc1nc2c(Cl)cc(Cl)cc2[nH]1	-18%	8%	-4%	6%	2%	2%
CC12CC[C@@](C(=O)O)(C(=O)C1=O)C2(C)C	4%	-2%	.	.	.	.
CCSc1nnc(-c2ccc(Cl)cc2Cl)o1	?	-9%	4.1µM*	?	2.5µM*	9.5µM*
CCCCOC(=O)CSc1nnc(-c2ccc(Cl)cc2Cl)o1	-21%	-2%	0%	-3%	6%	?
O=C(c1ccco1)n1nc(-c2ccccc2)nc1NCc1ccco1	?	3%	7%	18%	8%	-8%
COc1cc(N)c(Cl)cc1C(=O)OCC(=O)N1CCc2ccccc21	.	.	1%	-5%	2%	2%
Cc1ccc(-n2c(C)cc(/C=C3\NC(=O)NC3=O)c2C)c(C)c1	-9%	1%	8%	2%	1%	8.5µM*
CN1CCN(c2ccc(-c3nc(-c4ccccc4)no3)cc2[N+](=O)[O-])CC1	.	.	.	.	.	-12%
NS(=O)(=O)c1ccc(NC(=O)Nc2ccc3c(c2)OCO3)cc1	.	.	?	?	?	15µM*
O=C(Nc1ccc2oc(=O)ccc2c1)c1cc2ccccc2o1	3.5µM*	-4%	?	1.6µM*	2.5µM*	7.6µM*
COc1cccc(C(=O)N/N=C/c2ccc(OC3CSC3)cc2)c1	-39%	-8%	?	10%	-4%	15µM*
CCC(=O)NNc1ncnc2c1cnn2-c1cccc(C)c1	-7%	-2%	5%	-2%	1%	-11%
O=C(/C=C/c1ccc(S(=O)(=O)NCc2ccco2)cc1)NCc1ccccc1Cl	.	.	2%	8%	-5%	-1%
COc1cc(OC)c(NS(=O)(=O)c2cc3c(cc2C)N(C(C)=O)CCO3)cc1Cl	.	.	.	.	.	-9%
COc1ccccc1C=NNC(=O)c1ccccc1OCCOc1ccccc1	.	.	-6%	.	.	.
